Screening results from PubChem.
Only some compounds are listed: those with a hit (about 19% of all), similar ones and a draw of the others.
TDP1 inh – qHTS Assay for Inhibitors of Tyrosyl-DNA Phosphodiesterase (TDP1) | Tyrosyl-DNA phosphodiesterase 1 (Homo sapiens), Q9NUW8 | recombinant TDP1, AlphaScreen DNA substrate cleavage | Potency, µM (doses to about 130 µM), actives largely listed as inhibitors | 350,000 compounds, 0.28% hits | AID 485290, 2010; further: nearly all actives have a fitted effect of over 40% in size
Target sequence (Q9NUW8 whole entry, looked up): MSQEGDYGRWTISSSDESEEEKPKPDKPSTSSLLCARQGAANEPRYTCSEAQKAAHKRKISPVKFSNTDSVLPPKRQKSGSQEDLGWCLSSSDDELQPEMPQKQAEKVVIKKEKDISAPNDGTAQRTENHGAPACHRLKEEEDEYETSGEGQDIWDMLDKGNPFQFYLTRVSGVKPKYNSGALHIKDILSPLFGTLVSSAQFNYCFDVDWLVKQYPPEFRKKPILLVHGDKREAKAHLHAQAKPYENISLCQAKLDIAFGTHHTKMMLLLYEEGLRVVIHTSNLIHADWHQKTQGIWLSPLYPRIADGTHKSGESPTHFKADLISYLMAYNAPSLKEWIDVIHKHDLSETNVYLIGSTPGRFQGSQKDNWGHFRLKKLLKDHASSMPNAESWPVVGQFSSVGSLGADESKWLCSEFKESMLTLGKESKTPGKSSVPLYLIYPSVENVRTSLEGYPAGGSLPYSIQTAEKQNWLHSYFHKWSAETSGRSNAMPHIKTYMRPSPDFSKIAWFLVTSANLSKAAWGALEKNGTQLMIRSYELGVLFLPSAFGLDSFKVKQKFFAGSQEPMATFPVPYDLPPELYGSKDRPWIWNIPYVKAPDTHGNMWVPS
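Signal: AlphaScreen proximity between streptavidin donor and anti-FITC acceptor beads on intact substrate. Reaction: Tdp1 1 nM, substrate 15 nM final, 5 min RT after 15 min compound preincubation.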
Giardia kill – Small Molecules that selectively kill Giardia lamblia: qHTS; Giardia lamblia trophozoite viability; activity change, % at 7.66 µM, hits read low; 340,000 compounds, 0.15% hits; in the data active means activity change below about -80%; inconclusive means between about -30% and that limit;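 further: parasites exposed to compound for two days anaerobically before the ATP read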
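Giardia trophozoites, 100 cells per well, were exposed to compounds for 48 hrs at 37 deg C under anaerobic conditions; viability was then read as ATP content by bioluminescence after 15-30 min at room temperature.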
ELG1 DNA repair – qHTS screen for small molecules that inhibit ELG1-dependent DNA repair in human embryonic kidney (HEK293T) cells expressing luciferase-tagged ELG1; HEK293T ELG1-luciferase reporter, luminescence, 16 h; DNA damage induced by 5-fluorouridine; Potency, µM (doses to about 46.1 µM), usual class: inhibitors; 330,000 compounds, 2.3% hits; AID 504467, 2011; further: nearly all actives have a fitted effect of over 55% in size
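Luminescence from the luciferase reporter, measured 30 min after ONE-Glo reagent at room temperature, was the read-out. Beforehand, 2,000 cells per well were exposed for 16 hr at 37 °C to 5-fluorouridine together with compound or vehicle.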
TDP1 cell CPT – qHTS for Inhibitors of human tyrosyl-DNA phosphodiesterase 1 (TDP1): qHTS in cells in presence of CPT; 420,000 compounds, 12% hits; AID 686979, 2013; chicken DT40 Tdp1-/-;hTDP1 cells + 20 nM CPT, ATP luminescence, 48 h; Potency, µM (highest dose often 46.2 µM), hits mostly inhibitors; further: nearly all actives have a fitted effect of over 55% in size
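Cell growth measured by CellTiter-Glo luminescence after a minimum 48 h, 37 C compound exposure with 20 nM CPT in Tdp1-knockout DT40 cells stably expressing hTDP1, seeded 400/well; qHTS titration format.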
TDP1 cell noCPT – qHTS for Inhibitors of human tyrosyl-DNA phosphodiesterase 1 (TDP1): qHTS in cells in absence of CPT; DT40 Tdp1-/- hTDP1 cells, no CPT, ATP luminescence, 48 h; Potency, µM (series often up to 46.2 µM), usual class: inhibitors; 420,000 compounds, 15% hits; further: nearly all actives have a fitted effect of over 55% in size
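Cells were dispensed at 400 per well, compounds added by pin tool, plates incubated ≥48 hr at 37 °C, then CellTiter-Glo added for 30 min at room temperature before luminescence reading. Line: DT40 Tdp1-/- complemented with hTDP1; camptothecin omitted.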
IL-1B inflam inh – qHTS for Inhibitors of Inflammasome Signaling: IL-1-beta AlphaLISA Primary Screen | THP-1 LPS/ATP IL-1B secretion, AlphaLISA, 16 h; hits give low values | activity change, % at 57.5 µM | 360,000 compounds, 4.7% hits; in the data active means activity change below about -50%; inconclusive means mostly about -30% to -49%
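THP-1 cells pretreated 1 hr with compounds (up to 57.5 uM final), then stimulated with LPS (250 ng/mL final) plus ATP (1.25 mM final); secreted IL-1B measured by AlphaLISA after 16 hr, decreased signal indicating inhibition.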
Of the large screens only hits and unclear results are named; the others gave an inactive call. Unless noted, the call rests on the fitted dose curve; in most records, active means well fitted curve in the direction sought with a large enough effect; inconclusive means small, poorly fitted or top-dose-only effect, or another doubt; inactive means no such curve, though single readings can be large; an effect the other way counts as inactive or inconclusive.

Cc1ccc(S(=O)(=O)N2CCCc3cc(NC(=O)c4ccc(Cl)cc4)ccc32)cc1	TDP1 cell CPT inconclusive, TDP1 cell noCPT inconclusive (no result: Giardia kill, ELG1 DNA repair, IL-1B inflam inh)
COc1cc(CCCN2C(=S)NC[C@@H]2c2ccccc2)cc(OC)c1OC	Giardia kill inconclusive, TDP1 cell CPT 26µM, TDP1 cell noCPT 16µM
COC(=O)c1ccccc1NC1=C/C(=N\S(=O)(=O)c2cccs2)c2ccccc2C1=O	ELG1 DNA repair 5.2µM, TDP1 cell CPT 3.3µM, TDP1 cell noCPT 5.8µM, IL-1B inflam inh -92
CCc1sc(Nc2cccc(C)c2)nc1-c1cc2cccc(OC)c2oc1=O	TDP1 cell CPT inconclusive, TDP1 cell noCPT 21µM (no result: Giardia kill, ELG1 DNA repair, IL-1B inflam inh)
COc1ccc(N2CCN(C(c3cccs3)C(C)NC(=O)c3ccc4c(c3)OCO4)CC2)cc1 (centres undefined)	ELG1 DNA repair inconclusive, TDP1 cell CPT inconclusive, TDP1 cell noCPT 21µM
COc1ccc(C(=O)NN/C=C/C(=O)c2ccc(Br)cc2)cc1	TDP1 cell CPT 23µM, TDP1 cell noCPT inconclusive (no result: TDP1 inh, Giardia kill, ELG1 DNA repair)
O=C(NCc1cccnc1)c1csc([C@@H]2C[C@H](O)[C@@H](CO)O2)n1	TDP1 cell noCPT inconclusive (no result: TDP1 inh, Giardia kill, ELG1 DNA repair)
CCOc1ccc(C(=O)NCC(=O)N2CCCCCCC2)cc1	none
Cc1cc(Cl)ccc1NC(=O)COC(=O)c1cc([N+](=O)[O-])ccc1N1CCOCC1	ELG1 DNA repair inconclusive, TDP1 cell noCPT inconclusive, IL-1B inflam inh inconclusive
COC(=O)CSc1[nH]c2ccc(F)cc2c1[N+](=O)[O-]	TDP1 cell CPT 21µM, TDP1 cell noCPT inconclusive
CCc1ccc(-c2cc(C(=O)Nc3c(C)n(C)n(-c4ccccc4)c3=O)c3ccccc3n2)s1	ELG1 DNA repair inconclusive, TDP1 cell CPT inconclusive, TDP1 cell noCPT 16.4µM
CCOC(=O)c1cc(-c2ccc(N3CCOCC3)cc2)nn1-c1ccccc1	ELG1 DNA repair inconclusive, TDP1 cell CPT 20.6µM, TDP1 cell noCPT 11.6µM
Cc1cc(-n2[nH]c(C)c(C)c2=O)nc(-c2ccccc2O)n1	ELG1 DNA repair inconclusive, TDP1 cell CPT 16µM, TDP1 cell noCPT inconclusive
O=[N+]([O-])c1cc(-n2cnnn2)ccc1N1CCC(Cc2ccccc2)CC1	ELG1 DNA repair inconclusive, TDP1 cell CPT 23µM, TDP1 cell noCPT 9.2µM
CCS(=O)(=O)c1ccc2oc(SCC(=O)N3CCCCC3)nc2c1	ELG1 DNA repair inconclusive, TDP1 cell noCPT inconclusive
Cc1ccccc1NC(=O)C(C)Sc1nnc(CN2CCCC2)n1Cc1ccccc1 (centres undefined)	TDP1 cell CPT inconclusive, TDP1 cell noCPT 16µM (no result: TDP1 inh, Giardia kill, ELG1 DNA repair)
Cc1cc(C)cc(C(=O)NCc2nc(-c3cccc(NC(=O)c4ccccn4)c3)oc2C)c1	none (no result: TDP1 inh, Giardia kill, ELG1 DNA repair, IL-1B inflam inh)
Fc1cccc(Cl)c1CNc1n[nH]c(-c2ccco2)n1	TDP1 cell CPT inconclusive (no result: Giardia kill, ELG1 DNA repair, IL-1B inflam inh)
O=C(CSCc1nc2cccnc2n1C1CCCCC1)NCc1cccc(Cl)c1	TDP1 cell CPT 23µM, TDP1 cell noCPT 10µM (no result: Giardia kill, ELG1 DNA repair, IL-1B inflam inh)
Cc1ccc(Nc2nc(-c3ccc(S(=O)(=O)N4CCOCC4)cc3)cs2)cc1Cl	TDP1 cell CPT 4.6µM, TDP1 cell noCPT 6.5µM
CC(=O)CCc1ccc(OCC(O)CNCCOc2ccc(C)cc2)cc1 (centres undefined)	IL-1B inflam inh inconclusive
Cn1c(=O)c2c(nc(NC3CCCCC3)n2CC(O)COc2ccccc2)n(C)c1=O (centres undefined)	ELG1 DNA repair inconclusive, TDP1 cell CPT inconclusive, TDP1 cell noCPT 23µM
Cc1ccc(NS(=O)(=O)c2cc3c(cc2Cl)CCC(=O)N3)cc1C	none (no result: Giardia kill, ELG1 DNA repair, TDP1 cell CPT, TDP1 cell noCPT, IL-1B inflam inh)
CCc1cccc(C)c1NS(=O)(=O)c1c(C(=O)N2CCC(C)CC2)c(C)n(C)c1C	TDP1 cell CPT 18µM, TDP1 cell noCPT inconclusive (no result: Giardia kill, ELG1 DNA repair, IL-1B inflam inh)
